Among the data in PubChem BioAssay (Tox21) are Potency values, retold here.

Where “and” joins values, the source holds several entries; their conditions need not be identical. Equal values may be shown once. Inconclusive results are not listed. A structure can be active in one record and inactive in another. Calls of active or inactive are those of the source. Unless noted, calls follow the shape of the full dose curve.

Assay [1] can be described thus: qHTS assay to identify small molecule agonists of the vitamin D receptor (VDR) signaling pathway - cell viability counter screen (AID 743224; active = well fitted curve in the direction sought with a large enough effect in the repeat runs; an effect the other way counts as inactive or inconclusive; also: nearly all actives have a fitted effect of over 50% in size; also: potency is read from the fitted curve at half-maximal effect). An outline of the steps:
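Plated VDR-bla cells (4 h, 37C) received compound, incubated 16 h, then LiveBLAzer substrate 2 h RT; CellTiter-Glo added afterwards, luminescence read at 30 min.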
Background: qHTS replaces the single test concentration by a dilution series.

Assay [2] is described as follows: qHTS assay to identify small molecule antagonists of the vitamin D receptor (VDR) signaling pathway - cell viability counter screen (AID 743225; active = well fitted curve in the direction sought with a large enough effect in the repeat runs; an effect the other way counts as inactive or inconclusive; also: nearly all actives have a fitted effect of over 50% in size; also: potency is read from the fitted curve at half-maximal effect). The method, boiled down:
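Cytotoxicity counter screen read by CellTiter-Glo luminescence (30 min, room temperature) in the same wells as the VDR-bla antagonist readout. HEK 293T VDR-UAS-bla cells had 16 h at 37C with compound and 3 nM (final) 1-alpha,25-dihydroxyvitamin D3, then 2 h with FRET substrate.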

Assay [3] is described as follows: qHTS assay to identify small molecule agonists of the NFkB signaling pathway - cell viability counter screen (AID 1159515). Also: nearly all actives have a fitted effect of over 55% in size. Also: potency is read from the fitted curve at half-maximal effect. The method, boiled down:
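Using the same wells as the NFkB reporter read, ME-180 NFkB-bla cells given compounds for 5 hr were assessed for viability via CellTiter-Glo, with luminescence taken after a 30 min room-temperature incubation.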

The nature of assay [4]: qHTS assay to identify small molecule agonists of the endoplasmic reticulum stress response signaling pathway (AID 1159516; active = well fitted activation curve with a large enough effect in the signal ratio in the repeat runs, not every such curve was filed as active; the % refers to the signal ratio). An outline of the steps:
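An ESRE-bla HeLa cell assay: compounds were pin-transferred from DMSO onto overnight-plated cells and left 5 hr at 37 C. Substrate was then loaded for 2 hr at room temperature before reading fluorescence at 460 nm and 530 nm.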

Assay [5] in a line: qHTS assay to identify small molecule agonists of the endoplasmic reticulum stress response signaling pathway - cell viability counter screen (AID 1159517). Also: nearly all actives have a fitted effect of over 50% in size. Also: potency is read from the fitted curve at half-maximal effect. An outline of the steps: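 CellTiter-Glo was added to wells already read for beta-lactamase FRET, and luminescence was recorded 30 min later. Cells: ESRE-bla HeLa, 1,500 per well, compound exposure 5 hr at 37 C.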
The nature of assay [6]: qHTS assay to identify small molecule agonists of the AP-1 signaling pathway - cell viability counter screen (AID 1159525). Also: nearly all actives have a fitted effect of over 55% in size. Also: potency is read from the fitted curve at half-maximal effect. The method, boiled down:
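ME-180 AP-1-bla, 2500 cells/well, Opti-MEM + 0.5% dialyzed FBS; overnight 37 °C; cpd 15-pt titration, 5 h 37 °C; CellTiter-Glo 30 min RT; luminescence read; normalised to TOAB and DMSO controls.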

Assay [7] is described as follows: qHTS assay to identify small molecule agonists of the AP-1 signaling pathway (AID 1159526).
Assay [8] has as its target Retinoic acid receptor RXR-alpha (Homo sapiens) (UniProt P19793). Nature of the assay: qHTS assay to identify small molecule agonists of the RXR signaling pathway (AID 1159527). Also: nearly all actives have a fitted effect of over 35% in size. Also: potency is read from the fitted curve at half-maximal effect. The method, boiled down:
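Agonist-mode beta-lactamase reporter assay: HEK 293T RXR-alpha-UAS-bla cells treated 16 hr at 37 C with compounds, 9-cis retinoic acid as positive control. LiveBLAzer FRET substrate, 405 nm excitation, 460/530 nm emission.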

Assay [9] has as its target Nuclear receptor ROR-gamma (Homo sapiens) (UniProt P51449). Nature of the assay: qHTS assay to identify small molecule antagonists of the retinoid-related orphan receptor gamma (ROR-gamma) signaling pathway (AID 1159521; active = well fitted curve in the direction sought with a large enough effect in the repeat runs; an effect the other way counts as inactive or inconclusive; also: nearly all actives have a fitted effect of over 50% in size; also: potency is read from the fitted curve at half-maximal effect). The method, boiled down:
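Antagonist read-out: drop in luminescence (ONE-Glo) from an RORE-LUC reporter in CHO cells with doxycycline-inducible ROR-gamma; 2 hr compound pretreatment, 1 uM doxycycline, 16 hr incubation at 37 C.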

Assay [10] can be described thus: qHTS assay to identify small molecule antagonists of the retinoid-related orphan receptor gamma (ROR-gamma) signaling pathway - cell viability counter screen (AID 1159520; active = well fitted curve in the direction sought with a large enough effect in the repeat runs; an effect the other way counts as inactive or inconclusive; also: nearly all actives have a fitted effect of over 50% in size; also: potency is read from the fitted curve at half-maximal effect). The method, boiled down: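 Tet-on ROR gamma CHO cells (1,000/well) were plated 4 hr, given compounds in DMSO for 2 hr at 37 C, then induced with 1 uM final doxycycline for 16 hr. Viability was read as ATP by CellTiter-Glo luminescence after 30 min.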

Chain of Retinoic acid receptor RXR-alpha (Homo sapiens) (P19793 whole entry, looked up): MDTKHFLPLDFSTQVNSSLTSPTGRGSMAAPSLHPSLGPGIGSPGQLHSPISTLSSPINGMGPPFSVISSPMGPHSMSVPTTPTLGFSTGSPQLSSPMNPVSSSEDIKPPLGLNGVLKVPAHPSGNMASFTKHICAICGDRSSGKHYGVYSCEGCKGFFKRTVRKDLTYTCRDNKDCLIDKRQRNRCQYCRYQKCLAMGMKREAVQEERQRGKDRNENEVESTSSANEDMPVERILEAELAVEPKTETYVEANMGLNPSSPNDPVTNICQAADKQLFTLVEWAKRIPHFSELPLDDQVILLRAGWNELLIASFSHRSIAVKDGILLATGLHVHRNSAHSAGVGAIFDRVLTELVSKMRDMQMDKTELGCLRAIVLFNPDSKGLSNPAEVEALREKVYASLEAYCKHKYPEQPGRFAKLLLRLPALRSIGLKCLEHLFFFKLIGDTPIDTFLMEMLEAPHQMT

For `CCCCCCCCCCCCCCCl`, the Potency entry in assay [1], in assay [2], in assay [3], in assay [4], in [5] and in assay [6] was “inactive” throughout. The Potency entry in assay [7] and in [8] was “inactive” each time.
With `C[CH2][Hg][S]c1ccccc1C(=O)O`, the Potency in [2] is 3.47 µM (active) and 4.25 µM (active); in assay [3], 3.47 µM (active) and 6.01 µM (active); in assay [5], 6.74 µM (active); in [9] it was 611 nM (active) and 1.33 µM (active); in assay [6] it was 4.36 µM (active) and 3.79 µM (active).
On to `CCOP(=O)(SC(C)CC)N1CCSC1=O` (stereo not drawn), for which the Potency entry in assay [1], in assay [2], in [3], in [4], in [5] and in assay [9] was “inactive” in each case. Further, the Potency result in assay [6] and in [7] was “inactive” throughout. For the same molecule, the Potency in [8] is 11 µM (active).
In the case of `O=S(=O)(c1ccccc1)c1ccccc1`, the Potency result in assay [2], in assay [3], in assay [4], in assay [5], in [9] and in assay [6] was “inactive” throughout. For the same molecule, the Potency entry in assay [7] and in assay [8] was “inactive” throughout.
Take `COP(=O)(OC)OC(Br)C(Cl)(Cl)Br` (stereo not drawn): the Potency result in [3], in assay [5], in [6] and in assay [8] was “inactive” each time. Besides, the Potency in assay [10] was 24.3 µM (active); in assay [9] it was 27.3 µM (active).
`CC1(C)[C@H](C(=O)O[C@H](C#N)c2cccc(Oc3ccccc3)c2)[C@@H]1C=C(Br)Br`: the Potency entry in [1], in assay [2], in assay [3], in [5], in assay [9] and in assay [6] was “inactive” throughout. Moreover, the Potency entry in [8] is “inactive”.
Regarding `CCC1(C2=NCCN2)Cc2ccccc2O1` (stereo not drawn), the Potency entry in [1], in assay [2], in assay [3], in assay [4], in assay [5] and in [9] was “inactive” in each case. The Potency entry in assay [6], in [7] and in [8] was “inactive” in each case.
For the molecule `Cc1nc2ccccc2c(=O)n1-c1ccccc1Cl`, the Potency result in assay [1], in assay [2], in assay [3], in [4], in assay [5] and in assay [9] was “inactive” throughout. For the same molecule, the Potency result in assay [6] and in assay [7] was “inactive” throughout.
In the case of `O=C(N/N=C/c1ccc([N+](=O)[O-])o1)c1cc([N+](=O)[O-])cc([N+](=O)[O-])c1O`, the Potency result in [1], in assay [2], in assay [3], in assay [4], in assay [5] and in assay [6] was “inactive” each time. In addition, the Potency result in assay [7] is “inactive”.
In the case of `O=C(CCl)CCl`, the Potency entry in assay [2], in [3], in [6] and in assay [8] was “inactive” throughout. The Potency in assay [5] was 43.6 µM (active); in assay [10], 5.45 µM (active); in [9], 14.2 µM (active) and 12.2 µM (active).
With `Cc1ccccc1`, the Potency entry in assay [1], in [2], in assay [3], in [4], in [5] and in assay [9] was “inactive” throughout. Also, the Potency entry in assay [6], in [7] and in assay [8] was “inactive” throughout.
Consider `CC(C)(C)N(NC(=O)c1ccc(Cl)cc1)C(=O)c1ccccc1`, for which the Potency entry in assay [1], in assay [3], in [4], in assay [5], in assay [6] and in assay [7] was “inactive” in each case. In addition, in assay [8], the Potency result is “inactive”.
For the molecule `CCCCCCCCn1sccc1=O`, the Potency was 873 nM (active) and 1.15 µM (active) in assay [1]; 19.5 µM (active) and 22.9 µM (active) in assay [2]; 49.1 µM (active) and 3.63 µM (active) in assay [3]; 24.4 µM (active) and 9.05 µM (active) in [10]; 6.13 µM (active) and 9.05 µM (active) in assay [9]; 5.51 µM (active) and 5.13 µM (active) in assay [6].
As for `O=[N+]([O-])/C=C/c1ccccc1`, the Potency was 49 µM (active) in assay [1]; 49.8 µM (active) and inactive in [2]; 44.4 µM (active) and 54.9 µM (active) in assay [3]; 11 µM (active) and 13.7 µM (active) in assay [10]; 5.54 µM (active) and 9.69 µM (active) in assay [9]. Moreover, the Potency result in assay [5] and in [6] was “inactive” throughout.
On to `Cc1cnc(C2=NC(C)(C(C)C)C(=O)N2)c(C(=O)O)c1` (stereo not drawn), for which the Potency entry in assay [1], in assay [3], in [4], in [5], in assay [9] and in [6] was “inactive” throughout. In assay [7], the Potency result was “inactive”.
As to `CCC(C)(C)c1ccc(O)c(C(C)(C)CC)c1`, the Potency in assay [1] is 12.2 µM (active) and 11 µM (active); in assay [2], 12.2 µM (active) and 19.5 µM (active); in assay [3], 21.6 µM (active) and 21.9 µM (active); in assay [5], 15.3 µM (active) and 21.9 µM (active); in [10], 60.4 µM (active); in [9], 60.4 µM (active) and 48.6 µM (active). In addition, the Potency in assay [6] is 12.2 µM (active) and 13.8 µM (active).
Turning to `CCCN(CCOc1c(Cl)cc(Cl)cc1Cl)C(=O)n1ccnc1`, the Potency entry in assay [1], in assay [3], in assay [5], in assay [10], in [6] and in assay [7] was “inactive” throughout.
For the molecule `C1CS1`, the Potency entry in [1], in [2], in [3], in assay [4], in assay [5] and in assay [9] was “inactive” throughout. Further, the Potency entry in assay [6], in assay [7] and in assay [8] was “inactive” in each case.
For `Nc1ccccc1C(=O)OCCc1ccccc1`, the Potency entry in assay [1], in assay [3], in assay [4], in [5], in assay [6] and in assay [7] was “inactive” in each case.
